# Results filed as inconclusive are left out. Some compounds were tested as several samples or in several runs, with calls that do not always agree. Calls of active or inactive are those of the source. Calls follow the shape of the dose curve; as a rule, active = well fitted curve in the direction sought with a large enough effect; inconclusive = small, poorly fitted or top-dose-only effect, or another doubt; inactive = no such curve, though single readings can be large; an effect the other way counts as inactive or inconclusive.
# Columns and labels:
# [1] = qHTS assay for measurement of the activity of small molecule inhibitors on Zika virus induced Caspase-3 activity in human iPSC derived neural progenitor cells (hNPCs) (AID 1224857); settings: hNPCs ZIKV-induced caspase-3/7, Caspase-Glo luminescence, 6 h; series mostly up to 45.7 µM; also: nearly all actives have a fitted effect of over 65% in size; also: potency is read from the fitted curve at half-maximal effect
# Method in brief: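 Zika virus (2 FFU/cell) infection of human iPSC-derived NPCs, 6 h, following 1 h compound preincubation. Read-out: Caspase-Glo 3/7 luminescence.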
# [2] = qHTS assay for measurement of the activity of small molecule inhibitors on Zika virus induced Caspase-3 activity in human astrocytoma cells (AID 1224859); settings: SNB-19 ZIKV-induced caspase-3/7, luminescence, 6 h; series mostly up to 45.7 µM
# Method in brief: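 Caspase activation in ZIKV-infected SNB-19 cells (2 FFU/cell, 6 h) measured by Caspase-Glo 3/7 luminescence after 30 min RT; compound pre-incubated 1 h; normalised to uninfected and infected controls.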
# [3] = qHTS Screen of the MIPE 4.0 Collection Against Ewings Sarcoma (RDES) (AID 1259252); settings: RD-ES Ewing sarcoma viability, CellTiter-Glo, 48 h; series mostly up to 45.8 µM; also: nearly all actives have a fitted effect of over 35% in size; also: potency is read from the fitted curve at half-maximal effect
# Method in brief: (§1)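 Dose series incubated 48 h with cells in RPMI plus 5% FBS, glutamine and penicillin/streptomycin; cell viability then quantified via CellTiter-Glo.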
# [4] = qHTS Screen of the MIPE 4.0 Collection Against Ewings Sarcoma (TC71) (AID 1259253); settings: TC71 Ewing sarcoma viability, CellTiter-Glo, 48 h; series mostly up to 45.8 µM; also: nearly all actives have a fitted effect of over 40% in size; also: potency is read from the fitted curve at half-maximal effect
# Method in brief: as §1
# [5] = qHTS Screen of the MIPE 4.0 Collection Against Ewings Sarcoma (EW8) (AID 1259255); settings: EW8 Ewing sarcoma viability, CellTiter-Glo, 48 h; series mostly up to 45.8 µM; also: nearly all actives have a fitted effect of over 35% in size; also: potency is read from the fitted curve at half-maximal effect
# Method in brief: as §1
# [6] = qHTS Screen of the MIPE 4.0 Collection Against Ewings Sarcoma (TC32) (AID 1259256); settings: TC32 Ewing sarcoma viability, CellTiter-Glo, 48 h; series mostly up to 45.8 µM; also: nearly all actives have a fitted effect of over 45% in size; also: potency is read from the fitted curve at half-maximal effect
# Method in brief: as §1
# [7] = Identifying Small Molecule Inhibitors of Pancreatic Cancer Stem Cells (A2780, Spheroid) (AID 1259357); settings: Potency: A2780 spheroid viability; series mostly up to 46.1 µM; also: potency is read from the fitted curve at half-maximal effect;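 also: spheroids pre-formed over 14 days in stem cell medium on hydrogel; compound exposure lasted 48 h before the ATP luminescence read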
# Method in brief: (§2)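 Viability is scored by CellTiter-Glo luminescence 48 h after dosing, expressed as percent activity against vehicle and no-cell references. Spheroid formats rely on cells cultured 14 days in stem cell media beforehand.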
# [8] = Identifying Small Molecule Inhibitors of Pancreatic Cancer Stem Cells (SN12C, Adherent) (AID 1259358); settings: viability/growth inhibition; series mostly up to 46.1 µM;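 also: cell survival measured after 48 h of compound exposure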; also: potency is read from the fitted curve at half-maximal effect
# Method in brief: (§3)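 Endpoint: ATP-based luminescence, 48 h drug exposure. Bortezomib at 9.2 uM final as full-kill control; DMSO vehicle as negative control; activity normalized between vehicle and cell-free wells.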
# [9] = Identifying Small Molecule Inhibitors of Pancreatic Cancer Stem Cells (Panc1, Spheroid) (AID 1259359); settings: Panc1 spheroid cancer stem cell viability; series mostly up to 46.1 µM;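 also: potency is read from the fitted curve at half-maximal effect; compound exposure lasted 48 h before reading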
# Method in brief: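 After a 4 h attachment period, compounds were pinned into wells and cultures held 48 h under standard incubator conditions. Viability was then measured as CellTiter-Glo luminescence following 10 min at room temperature.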
# [10] = Identifying Small Molecule Inhibitors of Pancreatic Cancer Stem Cells (SN12C, Spheroid) (AID 1259360); settings: Potency: SN12C spheroid viability; series mostly up to 46.1 µM; also: potency is read from the fitted curve at half-maximal effect
# Method in brief: as §2
# [11] = Identifying Small Molecule Inhibitors of Pancreatic Cancer Stem Cells (A278, Adherent) (AID 1259361); settings: series mostly up to 46.1 µM;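 also: viability read after 48 h compound exposure; nearly all actives have a fitted effect of over 35% in size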
# Method in brief: as §3
# [12] = P-glycoprotein substrates identified in KB-3-1 adenocarcinoma cell line, qHTS therapeutic library screen (AID 1346986); settings: KB-3-1 parental cells viability, CellTiter-Glo, 72 h; series mostly up to 44.5 µM; also: nearly all actives have a fitted effect of over 60% in size;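 also: potency is read from the fitted curve at half-maximal effect; potency is for cytotoxicity meaning loss of cell viability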
# Method in brief: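 Viability by CellTiter-Glo after 72 h compound exposure at 37 degree C, 5% CO2. Cytotoxic call: curve class -1.1 to -2.4, maximum response >50%, AC50 < 10 uM, compared across KB-3-1 and P-gp-overexpressing KB-8-5-11.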
# [13] = P-glycoprotein substrates identified in KB-8-5-11 adenocarcinoma cell line, qHTS therapeutic library screen (AID 1346987); settings: KB-8-5-11 (P-gp overexpressing) viability, CellTiter-Glo, 72 h; series mostly up to 44.5 µM; also: nearly all actives have a fitted effect of over 65% in size; also: potency is read from the fitted curve at half-maximal effect
# Method in brief: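 In this qHTS, P-gp-rich KB-8-5-11 cells received library compounds across a concentration range. Viability was quantified by luminescence after 72 h at 37 degree C.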
# [14] = NS1 protein of Zika virus - qHTS assay to identify small molecule inhibitors in human HEK 293 cells (AID 1347053); settings: HEK293 ZIKV MR766 infection, NS1 TR-FRET, 24 h; series mostly up to 46.1 µM; also: nearly all actives have a fitted effect of over 55% in size; also: potency is read from the fitted curve at half-maximal effect
# Method in brief: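 Compound-treated (1 h pre-infection) HEK 293 cells infected with ZIKV MR766, MOI = 0.5; after 24 h at 37 C, NS1 read by TR-FRET; data normalized to uninfected and infected controls.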
# [15] = qHTS assay to identify small molecule inhibitors of chordoma cells - UCH-2 (AID 1259356); settings: UCH-2 chordoma viability, CellTiter-Glo ATP luminescence, 48 h; series mostly up to 46.1 µM
Structure (SMILES),Potency [1],Potency [2],Potency [3],Potency [4],Potency [5],Potency [6],Potency [7],Potency [8],Potency [9],Potency [10],IC50 (viability decrease) [11],Potency [12],Potency [13],Potency [14],outcome [15]
CC(=O)OCC(=O)[C@@]1(O)[C@H](C)C[C@H]2[C@@H]3C=C(C)C4=Cc5c(cnn5-c5ccccc5)C[C@]4(C)[C@@H]3[C@@H](O)C[C@@]21C,inactive,inactive,6.62 µM (active),6.62 µM (active),7.43 µM (active),5.9 µM (active),inactive,inactive,14.8 µM (active),20.9 µM (active),13.2 µM (active),inactive,inactive,11.8 µM (active),–
COC(=O)[C@]12CCC(C)(C)C[C@@H]1[C@@H]1C(=O)C=C3[C@@]4(C)C=C(C#N)C(=O)C(C)(C)[C@@H]4CC[C@@]3(C)[C@]1(C)CC2,inactive,inactive,0.372 µM (active),0.264 µM (active),0.296 µM (active),0.118 µM (active),1.32 µM (active),2.64 µM (active),1.18 µM (active),2.35 µM (active),1.05 µM (active),–,743 nM (active),1.32 µM (active),–
Cc1cnc(-c2cnc(NCCNc3ccc(C#N)cn3)nc2-c2ccc(Cl)cc2Cl)[nH]1,inactive,inactive,8.33 µM (active),11.8 µM (active),16.6 µM (active),11.8 µM (active),inactive,inactive,–,inactive,–,–,inactive,inactive,–
COC(=O)C[C@](O)(CCCC(C)(C)O)C(=O)O[C@@H]1C(OC)=C[C@]23CCCN2CCc2cc4c(cc2[C@H]13)OCO4,inactive,inactive,inactive,inactive,inactive,inactive,–,–,–,–,–,–,8200 nM (active),inactive,inactive
Cc1nc2cnc3ccc(C#Cc4cccnc4)cc3c2n1-c1ccc(C(C)(C)C#N)cc1,inactive,inactive,0.132 µM (active),0.132 µM (active),0.118 µM (active),0.105 µM (active),1.87 µM (active),1.18 µM (active),18.7 µM (active),–,0.187 µM (active),inactive,37.2 nM (active) and inactive,0.935 µM (active),–
CN1c2cc(O)c(N=NC(N)=O)cc2CC1S(=O)(=O)O (stereo not drawn),inactive,inactive,inactive,inactive,inactive,inactive,–,–,–,–,–,inactive,inactive,inactive,inactive
c1ccc2c(CCNc3ccc(Nc4ccncc4)cc3)c[nH]c2c1,inactive,inactive,16.6 µM (active),14.8 µM (active),5.26 µM (active),5.26 µM (active),inactive,18.7 µM (active),–,23.5 µM (active),16.6 µM (active),–,–,8.33 µM (active),–
C[C@@H](Oc1cc(-n2cnc3ccc(CN4CCN(C)CC4)cc32)sc1C(N)=O)c1ccccc1C(F)(F)F,inactive,inactive,0.0935 µM (active),0.0743 µM (active),0.0743 µM (active),0.0743 µM (active),inactive,–,–,–,0.0187 µM (active),–,118 nM (active),0.059 µM (active),–
C[C@]1(CO)CN(c2cc(C(=O)Nc3ccc4c(c3)-c3c(c(C(N)=O)nn3-c3ccc(F)cc3)CC4)c(Cl)cn2)C[C@@]1(C)CO,inactive,inactive,14.8 µM (active),13.2 µM (active),16.6 µM (active),13.2 µM (active),inactive,16.6 µM (active),–,inactive,–,5.8 µM (active),inactive,4.69 µM (active),–
Nc1ccn([C@@H]2CS[C@H](CO)O2)c(=O)n1,inactive,inactive,inactive,inactive,inactive,inactive,–,–,–,–,–,–,–,inactive,inactive
Cc1c(NC(=O)OC[C@@H]2COCCN2)cn2ncnc(Nc3ccc4c(cnn4Cc4cccc(F)c4)c3)c12,inactive,inactive,0.166 µM (active),1.05 µM (active),1.48 µM (active),0.935 µM (active),–,–,–,–,–,–,–,–,–
CC1(C)OC2=C(C(=O)c3ccccc3C2=O)[C@H](NCc2ccccc2)[C@H]1O,18.7 µM (active),inactive,2.64 µM (active),2.64 µM (active),2.96 µM (active),3.32 µM (active),14.8 µM (active),26.4 µM (active),0.743 µM (active),23.5 µM (active),–,–,9350 nM (active),–,–

# Source: PubChem BioAssay (NCATS)
